Mtb hypoxia inh – PubChem AID 1159583. M. tuberculosis hypoxia-regulated fluorescent reporter, fluorescence. fluorescence inhibition, % (test concentration not listed). hit rate 0.1% among 300,000; in the data active = fluorescence inhibition mostly above about 23%, no sharp cut-off; inactive = mostly below about 17%
PfHsp40 yeast – rescue of yeast from PfHsp40 toxicity, primary screen, S. cerevisiae, ATP luminescence; S. cerevisiae expressing PfHsp40, growth rescue; growth rescue, % at 12.5 µM; hit rate 0.68% among 340,000; AID 504582, 2011; in the data active = growth rescue above about 28%, passing the limit was not always enough;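 note: yeast W303a lacking pdr1 and pdr3 grown in galactose medium; growth measured after three days at 30 °C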
Sa ugtP lethal – growth inhibition of ugtP-null S. aureus, primary screen, RN4220 ugtP deletion, OD600; growth inhibition, % (no concentration beside the values); 16 h; AID 1259309, 2017; hit rate 0.54% among 330,000; in the data active = growth inhibition above about 68%;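 note: plate controls were untreated wells for no effect and antibiotic for full effect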
BH1578 lux ind – inducers of Vibrio cholerae quorum light production without autoinducers, primary screen, BH1578 luxS cqsA deficient, single point | V. cholerae BH1578 lux reporter, luminescence, 6 h | activation, % at 18.7 µM | hit rate 0.16% among 350,000; in the data active = activation mostly above about 9.7%, no sharp cut-off
Sa RN4220 lethal – growth inhibition of S. aureus RN4220, primary screen, OD600; 16 h; inhibition, % (concentration not given with the values); hit rate 0.33% among 330,000; in the data active = inhibition above about 85%;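 note: plate controls were untreated cells for no effect and reference antibiotic for full effect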
CCHFV vOTU inh – CCHFV vOTU protease inhibitors, primary screen, biochemical, Pep-AMC substrate, fluorescence. inhibition, % at 11.5 µM. hit rate 0.55% among 370,000; in the data active = inhibition above about 30%; note: 0% = vehicle wells with enzyme and 100% = no enzyme wells
Numbers without * were called inactive; i = inactive; / = no result shown. Only some compounds are listed: those with a hit (about 1.7% of all), similar ones and a draw of the others.

SMILES | Mtb hypoxia inh | PfHsp40 yeast | Sa ugtP lethal | BH1578 lux ind | Sa RN4220 lethal | CCHFV vOTU inh
Cc1ccc(-n2c(CNCc3ccc(F)cc3)nc3ccccc3c2=O)cc1 | -4 | 55* | 2 | i | 1 | 10
CC(CCC(C)OC1OC(C)C(O)CC1O)OC1OC(C)C(O)CC1O (stereo not given) | 10 | / | 8 | / | 2 | /
CCc1cc(C(=O)NN=Cc2ccc(OC)cc2)c2ccccc2n1 | -4 | / | 3 | / | 0 | /
CC(=O)Oc1cccc(C=NNC(=O)C(=O)NN=Cc2cccc(OC(C)=O)c2)c1 | 4 | / | -4 | / | -2 | /
CN1C(=O)C2(C(C#N)=C(N)Oc3n[nH]c(-c4ccc(Cl)cc4)c32)c2ccccc21 (stereo not given) | / | 0 | 75 | 0 | 98* | -5
COC(=O)[C@@]12CCCCN1C(c1ccc(-c3ccc(OC)cc3)cc1)C1C(=O)N(C)C(=O)C12 (stereo not given in full) | -6 | / | 10 | / | 3 | /
O=C(NNC1=C(C(=O)C(F)(F)F)CCC1)c1ccc(Br)cc1 | 7 | 6 | 100* | i | 101* | 3
CCCCCC(=O)N/N=C(\C)c1ccc(NC(=O)c2ccco2)cc1 | / | 59* | / | 5 | / | 3
Cc1ccc(Nc2c(-c3ccccn3)nc3ccc(C)cn23)cc1 | / | 3 | 95* | -2 | 100* | -1
O=C(CN1CCCCC1)NN=Cc1ccccc1OCc1ccccc1 | 6 | / | 8 | / | 7 | /
O=C(Nc1ccccc1O)c1ccccc1O | -8 | 0 | 6 | 0 | 25 | -3
COc1cccc(C=NNC(=O)C(=O)N2CCCC2)c1O | 6 | / | 0 | / | 1 | /
COCCNC(=O)N1C2CCC1C(C(=O)OC)=C(c1ccc(OC)c(OC)c1)C2 (stereo not given) | 5 | / | -2 | / | 4 | /
CCCCC1CNC(=O)C(=O)N1CCc1cc(C(F)(F)F)cc(C(F)(F)F)c1 (stereo not given) | -4 | / | -4 | / | 1 | /
O=Nc1c(-c2c(O)[nH]c3cc(Br)ccc23)[nH]c2ccccc12 | 26 | 1 | 100* | 0 | 100* | 9
Cc1ccc2c(c1)CC1(CN2C)C(=O)OC2(CCCCC2)OC1=O | 6 | 1 | 2 | 17* | 3 | -2
Nc1nc(-c2ccccc2)c(N=Nc2ccccc2Cl)s1 | 15 | 1 | 31 | 0 | 1 | 12
CC(=O)c1sc(NC(=O)CS(=O)(=O)c2ccccc2)nc1C | 3 | 1 | 2 | 2 | 0 | 5
NC(=O)C1CCCCNc2c(F)cc([N+](=O)[O-])cc2C(=O)NC(CC(=O)O)C(=O)NC(CCC(=O)O)C(=O)N1 (stereo not given) | 3 | / | -2 | / | 4 | /
O=C(COc1ccc(-c2nnco2)cc1)NC1CCS(=O)(=O)C1 (stereo not given) | -1 | 31* | 3 | i | 2 | 3
COC(=O)c1ccc(Cn2c(O)c(N=O)c3ccccc32)o1 | / | 1 | 0 | -1 | 4 | 24
Cc1cc(C)cc(OCC(=O)N(C)CC(=O)Nc2ccc(Cl)c(C(F)(F)F)c2)c1 | 10 | 51* | -20 | i | -4 | 29
O=C(O)CCc1ccc(-c2ccc(Br)cc2)n1-c1cccc(O)c1 | -9 | 2 | 85* | 1 | 35 | -6
Cc1nc2c(ccc3nc(NC(=O)Cc4ccccc4)sc32)s1 | / | 29* | / | 0 | / | 8
Cc1noc(C)c1NC(=O)N(C)CC1Oc2ccc(NC(=O)Cc3ccccc3)cc2C(=O)N(C(C)CO)CC1C (stereo not given) | 2 | / | -1 | / | 5 | /
SMILES | Mtb hypoxia inh | PfHsp40 yeast | Sa ugtP lethal | BH1578 lux ind | Sa RN4220 lethal | CCHFV vOTU inh
COCCCn1c(C(=O)NCCN2CCOCC2)cc2c(=O)n3ccccc3nc21 | 1 | 44* | 1 | i | 1 | -321
O=C(Oc1ccc(Cl)c2cccnc12)c1ccco1 | 13 | 7 | 5 | -1 | 91* | -7
CCOC(=O)N1CCN(S(=O)(=O)c2ccc(C(=O)NNc3nc4cc(C)cc(C)c4s3)cc2)CC1 | / | 323* | / | i | / | /
Cc1ccc(-c2cc(-c3ccccc3)cc(-c3ccccc3)[n+]2-c2ccccc2)cc1 | / | 1 | 98* | i | 94* | 2
COc1ccccc1C=NNC(=O)CC(=O)Nc1ccc(Cl)c(Cl)c1 | 2 | / | 9 | / | 15 | /
CCC(C(=O)NC1C(=O)N2C(C(=O)O)=C(CSc3nnc(C)s3)CSC12)c1ccccc1 (stereo not given) | / | 0 | 100* | -3 | 100* | 6
CC(=NNC(=O)c1ccco1)c1ccc(NC(=O)c2ccccc2)cc1 | 12 | / | 2 | / | 3 | /
Cn1nc(C(=O)OCC(=O)NCc2ccc(Cl)cc2)c2ccccc2c1=O | 31* | 0 | 4 | -1 | 4 | -6
O=C(NN=Cc1ccc(S(=O)(=O)O)o1)c1ccc2c(c1)OCO2 | 5 | / | 10 | / | 2 | /
COC(=O)C1Cc2ccccc2CN1C(=O)CCl (stereo not given) | 25 | 41* | 0 | -2 | -1 | -11
Oc1cccc2ccc(/C=C/c3ccccc3Cl)nc12 | 11 | 0 | 91* | -1 | 83 | -3
CC(=O)Nc1cccc(N2C(=O)CC(N3CCC(C(=O)N4CCCCC4)CC3)C2=O)c1 (stereo not given) | / | -2 | -3 | -1 | -4 | -2
CCCCCCSc1ccc(-c2nc3ccccn3c2NCCCC)cc1 | 11 | 324* | 15 | -1 | 3 | 4
C(=Nn1cnnc1)c1ccccc1OCCOc1ccccc1 | 2 | / | -5 | / | -4 | /
Fc1ccc(C[n+]2csc3ccccc32)cc1 | / | 0 | / | i | / | -11
O=C(CSc1nnc(CNC(=O)c2cccs2)o1)NC1CCCCC1 | / | 0 | 12 | 15* | 4 | -1
Cc1ccc(S(=O)(=O)N2CCCC(C(=O)N3CCN(c4ccccc4)CC3)C2)cc1 (stereo not given) | 3 | 74* | 10 | 2 | 3 | 26
O=C(Cc1ccc(NC(=O)C2CCCN(C(=O)C3CCCC3)C2)cc1)Nc1cccc(C(=O)N2CCCCC2)c1 (stereo not given) | -1 | 1 | 5 | -2 | 3 | -5
O=C1c2ccccc2NC(c2ccc(-c3ccc(C(F)(F)F)cc3)o2)N1O (stereo not given) | 9 | 279* | -17 | 1 | 9 | 16
CC1CCCN(c2ccc([N+](=O)[O-])cc2C(=O)c2ccccc2)C1 (stereo not given) | 12 | -1 | 87* | -1 | -2 | 10
Cc1ccc(S(=O)(=O)Nc2ccc3ccccc3c2)cc1 | 5 | -1 | 12 | i | -2 | -3
CCNC(=S)N/N=C(\C)c1ccc2ccccc2c1OC(F)F | / | 62* | / | 3 | / | -3
C=CC[n+]1c(/C=C2\C=Cc3cc(C)ccc3N2CC)ccc2ccccc21 | / | 277* | 100* | 0 | 100* | -4
CCCCCCCC(=O)NNC(=O)Cc1ccccc1 | 3 | 0 | -2 | 0 | 1 | /
COc1cccc(C=NNC(=O)CSc2nnc(C)n2-c2ccccc2)c1OC | / | / | 8 | / | 3 | /
COc1cccc(NS(=O)(=O)c2ccc3c(c2)N(C(C)=O)CCO3)c1 | -11 | 0 | -7 | 0 | -1 | 6
CC(=NNc1nccnc1Cl)c1ccc(Br)cc1 | 6 | / | 2 | / | 3 | /
